Results as given in PubChem BioAssay AID463173 (ICCB-Longwood Screening Facility, Harvard Medical School, 2010).
Screen size: about 52,000 compounds; about 1,700 (3.3%) were called active. The entries come from a sample that favours actives as a whole. Unmarked numbers belong to inactive results. No stated cut-off is given here; in the data, active means survival mostly below about 52% (no sharp cut-off); inactive means mostly above about 56%.

The compounds below were run on Wild type (assay: S. aureus survival, RN4220 and DeltatarO strains – OD600, teichoic acid synthesis inhibitors, primary screen (AID 463173)). Details: S. aureus RN4220 wild type/DeltatarO growth, OD600, 18 h, hits give low values, screened at 18.75 µg/mL (by protocol).

SMILES	survival
S=c1nc(CNc2ccccc2)[nH][nH]1	95%
Cc1ccc(-c2nc3cc(Cl)ccc3o2)cc1NC(=O)c1cc2ccccc2o1	72%
CCCN(CCC)CCNC(=O)c1cc2c(-c3ccc(Cl)cc3)nn(C)c2s1	81%
O=C(Nc1ccc(C(=O)N2CCN(c3cccc(Cl)c3)CC2)cc1)c1nsc2ccccc12	63%
Cc1ccc(C)c(NC(=O)CN2C(=O)C(C)(C)c3ccccc32)c1	76%
COc1ccc(-c2nc3c(c(SCC(=O)Nc4ccccc4F)n2)Cc2cc(C)ccc2O3)cc1	80%
COc1ccc(C2C=C(c3ccccc3)Nc3nc(NS(=O)(=O)c4ccc(C)cc4)nn32)cc1 (configuration not stated)	66%
COCCCNC(=O)c1c(C)nn(-c2ccc(F)cc2)c1-n1cccc1	77%
Cc1c(Cl)cccc1NC(=O)CCS(=O)(=O)c1ccc2c(c1)CC(=O)N2C	85%
CCc1ccccc1NC(=O)Cn1nnc(C(=O)NCc2cccs2)c1N	96%
COCCCn1c(SCc2ccccc2F)nc2c(sc3ccccc32)c1=O	98%
O=C(CCC(=O)N1CCOc2ccccc21)NCc1cccs1	83%
CCc1ccccc1NC(=O)Cn1nc(C(F)(F)F)c2c1CCCC2	84%
CNC(=O)C1CCC(Cn2c(=O)c3sccc3n(CC(=O)NCc3ccccc3)c2=O)CC1 (configuration not stated)	0% (active)
Cc1cc(C)cc(Nc2cc(C)nc3nc(-c4ccco4)nn23)c1	78%
O=C(Nc1ccccc1F)c1oc2ccccc2c1NC(=O)c1c(F)cccc1F	53%
Cc1ccccc1CCNC(=O)C1CCN(c2nc3ccccc3nc2C(F)(F)F)CC1	68%
O=C(Nc1ccc2c(c1)N(C1CCCC1)C(=O)c1ccccc1S2)c1ccc(F)cc1	87%
CCOC(=O)c1c(C)oc2nc(C)nc(Nc3ccc(CC)cc3)c12	115%
CCc1ccc(CNc2ccc3c(c2)ncn3C(C)(C)C)cc1	-16% (active)
CC1(C(=O)O)CCC(C(=O)N2CCCCC2)C1(C)C (configuration not stated)	106%
CC(=O)Nc1cccc(NC(=O)Cn2c(-c3cccnc3)ccc(C#N)c2=O)c1	89%
CCOc1ccccc1N1CC(c2nc3ccccc3n2CCCOc2ccccc2OC)CC1=O (configuration not stated)	79%
Cc1ccc(-n2nnc3c(sc4nc(C)c(C)cc43)c2=O)cc1Cl	84%
O=C(Cn1c(=O)nc(-c2ccccc2)c2ccccc21)NCCCc1ccccc1	60%

SMILES	survival
CCn1nnc2cc(C(=O)Nc3ccc(OC)cc3)ccc21	73%
Cc1cccn2c(=O)c(C(=O)N3CCN(c4ccc(Cl)cc4)CC3)cnc12	87%
CCOC(=O)c1cnc2ccc(OC(F)(F)F)cc2c1Nc1ccccc1C(=O)O	52%
O=C(Nc1cccc(OCc2cc(=O)n3ccccc3n2)c1)Nc1cccc(C(F)(F)F)c1	-6% (active)
COCCNC(=O)c1sc2ncccc2c1-n1c(C)ccc1C	88%
CCCCNC(=O)CN1CCN(c2ccc(NC(=O)c3ccc(OC)cc3)cc2C(=O)O)CC1	80%
CCOC(=O)C1CCN(C(=O)c2ccc(C)cc2)CC1	93%
O=[N+]([O-])c1ccc(O)c(-c2ccnc3cc(-c4ccccc4)nn23)c1	29%
COc1ccccc1C(=O)Nc1ccccc1C(=O)OCc1cc(=O)n2ccsc2n1	-6% (active)
O=C(NCc1ccccc1)C1CCN(c2ncnc3c2nc2n3CCCCC2)CC1	82%
CC(C)NS(=O)(=O)c1ccc(OCC(=O)N2CCN(c3ccccc3F)CC2)cc1	89%
Cc1ccccc1NC(=O)Cn1cc(S(=O)(=O)c2ccccc2)c(=O)c2ccccc21	105%
CCOC(=O)c1cnc2ccccc2c1NCCc1ccc(OC)c(OC)c1	53%
Cc1ccc(-c2nc(CCNC(=O)C(=O)Nc3ccc(C)c(C)c3)cs2)cc1	-3% (active)
Cc1ccc(NS(=O)(=O)c2ccc3c(c2)NC(=O)C(C)C(=O)N3)cc1F (configuration not stated)	86%
CC1=C(C(=O)Nc2ccccc2)C(c2ccc(O)cc2)n2nc(-c3ccc(Cl)cc3)nc2N1 (configuration not stated)	82%
Cn1c(=O)c(=O)n(C)c2cc(N3CCCC3)c(NC(=O)c3ccccc3Cl)cc21	86%
COc1ccc(-n2c(C)nc3c(cnn3-c3ccc(C)c(C)c3)c2=O)cc1Cl	118%
c1ccc2sc(N3CCN(Cc4nnnn4C4CCCC4)CC3)nc2c1	104%
COc1cc2c(cc1OC)C(COc1cc(C)cc(C)c1)N(C(=O)c1ccc(S(=O)(=O)N3CCCC3)cc1)CC2 (configuration not stated)	45%
Cc1ccc(C)c(OCCn2c(C3CC(=O)N(Cc4ccc(F)cc4)C3)nc3ccccc32)c1 (configuration not stated)	-16% (active)
CSc1nnc(-c2cc3ccccc3cc2O)n1C	111%
COc1ccccc1CNC(=O)Cn1c(=O)nc(-c2ccccc2)c2ccccc21	67%
Cc1cc2nc(N(Cc3cccnc3)C(=O)c3ccc(Cl)s3)sc2cc1C	0% (active)
Cc1nc2cc(C(F)(F)F)ccc2n1C1CCN(C(=O)C2CC2)CC1	95%

SMILES	survival
COc1cc(NC(=O)CNC(=O)Cn2ccc3ccccc3c2=O)cc(OC)c1OC	130%
CCOC(=O)c1cccc(NC(=O)c2cc3c(-c4cccc(OC)c4)nn(C)c3s2)c1	65%
O=C(CSC1=Nc2ccccc2C2=NC(CC(=O)NC3CCCCC3)C(=O)N12)Nc1ccc(F)cc1 (configuration not stated)	71%
CS(=O)(=O)N1CCC(N2CCN(Cc3ccc(F)cc3)C(=O)C2=O)CC1	81%
CS(=O)(=O)N1CCN(C(=O)c2ccccc2)CC1	110%
Cc1cccc(S(=O)(=O)c2cn(Cc3ccccc3)c3cc(N4CCCCC4)c(F)cc3c2=O)c1	99%
CCN1CCN(c2cc(C)c3cc(NC(=O)c4cc(OC)c(OC)c(OC)c4)ccc3n2)CC1	73%
COc1ccc(-c2[nH]c(-c3ccc(O)cc3)nc2-c2ccccc2)cc1	0% (active)
CSc1ncc(C(=O)NCc2ccc(C)cc2)c(-c2ccccc2)n1	-2% (active)
CC(C)(C)NC(=O)CCSc1nc(-c2ccc3c(c2)OCO3)cc(C(F)(F)F)n1	4% (active)
Cc1ccc(S(=O)(=O)NCC(c2ccc(N(C)C)cc2)N2CCCC2)cc1 (configuration not stated)	88%
Fc1cc(Br)ccc1Nc1c2c(nc3nc(-c4cccs4)nn13)CCCC2	0% (active)
Cc1ccc(Cc2c(C)nc3c(-c4ccccc4)c(C)[nH]n3c2=O)cc1	-11% (active)
Oc1ccc(NCc2ccccc2OCc2ccccc2)cc1	100%
Cc1ccc(C)c(NC(=O)CSc2nnc(CNC(=O)c3ccccc3)n2-c2ccccc2)c1	63%
CCOC(=O)CC(NC(=O)c1cc2c(=O)n3cccc(C)c3nc2s1)c1ccc(OCC(C)C)c(OC)c1 (configuration not stated)	77%
Cc1ccc2oc(-c3cc(NC(=O)Cc4ccccc4)ccc3Cl)nc2c1	70%
CCOc1ccc(N(CC)S(=O)(=O)N2CCCC(C(=O)Nc3cc(Cl)ccc3C)C2)cc1 (configuration not stated)	79%
CCc1nc2nc(C)cc(Nc3ccc(OC)cc3OC)n2n1	75%
CC(C)Oc1ccc(CNC(=O)c2ccc3c(c2)N(C)C(=O)C2CCCCN32)cc1 (configuration not stated)	10% (active)
CNC(=O)c1c(NC(=O)c2ccc(S(=O)(=O)N3CCCCC3)cc2)sc2c1CCC2	-2% (active)
Cc1ccc(Nc2c(-c3cccc(Cl)c3)nc3cccc(C)n23)cc1	22%
Cc1cccc(Cn2c(COc3ccccc3)nc3ccccc32)c1	-11% (active)
COc1ccc(OC)c(NC(=O)CSc2nc3ccccc3nc2N2CCCCC2)c1	-10% (active)
CCOC(=O)c1c(C)oc2ncnc(Nc3ccc(OCC)cc3)c12	72%

SMILES	survival
Cc1ccc(Cn2c(CNC(=O)c3cccc(C)c3)nc3ccccc32)cc1	107%
COc1cccc(CNC(=O)C2CCN(c3ncccn3)CC2)c1	102%
Cc1ccc(CNC(=O)c2cc3c(s2)-c2ccccc2SC3)cc1	120%
CCc1ccccc1NC(=O)CN1C(=O)C2CCCN2c2ccc(S(=O)(=O)N(CC)CC)cc21 (configuration not stated)	81%
Cc1ccc(C(=O)Nc2cccc(C(=O)OCc3cc(=O)n4nc(C5CC5)sc4n3)c2)cc1	55%
CCOc1ccc(/C=C/c2nc(C#N)c(N3CCN(c4ccc(OC)cc4)CC3)o2)cc1	84%
CC1CC(C)CN(C(=O)c2ccc(Cl)cc2)C1 (configuration not stated)	117%
O=S1(=O)CCC(c2ccccc2)C1 (configuration not stated)	100%
Cc1ccc(C)c(Cn2nc(C)n3c(cc4cc(C)ccc43)c2=O)c1	79%
CCn1cc(S(=O)(=O)c2cc(C)cc(C)c2)c(=O)c2cc(F)c(N3CCCCC3)cc21	82%
O=C(NCc1nc2ccccc2n1Cc1ccccc1Cl)c1ccccc1	90%
COc1ccc(N2CCN(CC(O)COc3c(OC)cccc3OC)CC2)cc1 (configuration not stated)	81%
COc1ccc(-c2nc3ccccc3o2)cc1NC(=O)c1ccc(-c2ccc(C)c(Cl)c2)o1	73%
Cc1ccc(C(=O)Nc2ccc(-c3nc4ccccc4s3)c(O)c2)c(C)c1	91%
COC(=O)c1ccccc1NC(=O)CSc1nc(-c2ccccc2)cc(C(F)(F)F)n1	19% (active)
Cc1ccc(OCC(=O)Nc2nnc(SCc3cc(=O)n4cccc(C)c4n3)s2)cc1	64%
Cc1ccc(C(=O)N2CCC(C)CC2)cc1NC(=O)c1nsc2ccccc12	80%
O=C(NCCc1ccc(Cl)cc1)c1ccc(CS(=O)(=O)Cc2ccccc2F)o1	-3% (active)
COc1ccc(Cl)cc1NC(=O)c1cnc(SC)nc1-c1ccccc1	22%
Cc1nc2ccccn2c(=O)c1NC(=O)c1ccccc1Cl	129%
Cc1ccc(O)c(C2=Nc3ccccc3N=C(c3cccc(F)c3)C2)c1	139%
C=CCN(CC=C)C(=S)Nc1ccc2nc(C)c(C)nc2c1	110%
